Screens: PubChem BioAssay, National Center for Advancing Translational Sciences (NCATS)
MCF10A rereplic: DNA re-replication induction in MCF 10a cells; MCF 10A DNA re-replication, Hoechst nuclear intensity, 48 h; Potency, µM (series often up to 46.1 µM), hits mostly activators; 2.9% of 350,000 active; also: nearly all actives have a fitted effect of over 50% in size
RGS4 inh: inhibitors of human regulator of G protein signaling 4 | P49798 | Transcreener GDP fluorescence polarization, RGS4-accelerated GTP hydrolysis | Potency, µM (highest dose often 114 µM), actives largely listed as inhibitors | 0.039% of 390,000 active; also: nearly all actives have a fitted effect of over 75% in size
Target sequence (P49798 whole entry, looked up): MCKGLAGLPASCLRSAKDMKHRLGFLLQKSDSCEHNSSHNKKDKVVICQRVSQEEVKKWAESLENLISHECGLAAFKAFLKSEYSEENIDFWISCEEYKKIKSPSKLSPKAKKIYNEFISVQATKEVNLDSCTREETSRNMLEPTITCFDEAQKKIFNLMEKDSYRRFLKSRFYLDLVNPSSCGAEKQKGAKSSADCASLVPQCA
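MLSMR compounds (23 nl, pin-transferred) preincubated 10 min at room temperature with a 500nM (2x) first reagent, then RGS4 at 900nM (2x) plus Transcreener GDP mix added; fluorescence polarization (620/688 nm) read before and after 90 min at 30 °C.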
KB-3-1 tox: kills parental KB-3-1 adenocarcinoma cells | Potency, µM (series often up to 46.1 µM), most hits filed as cytotoxic | KB-3-1 viability, CellTiter-Glo ATP luminescence, 72 h | 1.4% of 400,000 active | AID 1347075; also: nearly all actives have a fitted effect of over 60% in size
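KB-3-1 cells, DMEM (no phenol red) + 10% FBS; compound by pin transfer, 72 h, 37 °C. Readout: CellTiter-Glo luminescence after 10 min. Data normalized, curve-fitted.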
SW480 rerep: DNA re-replication induction in SW480 cells. SW480 DNA re-replication, Hoechst DNA content imaging, 48 h. Potency, µM (top dose mostly 46.1 µM), actives largely listed as activators. 1.8% of 340,000 active. AID 624297; also: nearly all actives have a fitted effect of over 55% in size
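First, 250 cells per well were seeded. Next, compound or vehicle (23 nL) was pinned in, plates sat 48 hr at 37 C. Finally Hoechst was added for 40 min before fluorescence scanning.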
KB-V1 MDR tox: KB-V1 MDR subline cytotoxicity; KB-V1 MDR cells viability, CellTiter-Glo, 72 h; Potency, µM (titrated, usually from 46.1 µM), hits mostly cytotoxic; 3.4% of 400,000 active; also: nearly all actives have a fitted effect of over 60% in size
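Luminescent ATP read-out (CellTiter-Glo, 10 min) measures survival of drug-selected KB-V1 MDR cells after 72 h, 37 degrees C compound exposure. Medium: phenol-red-free DMEM, 10% FBS. Values from fitted concentration-response curves.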
TSG101-PTAP inh: blocks PTAP/TSG101 interaction to inhibit HIV-1 budding | 340,000 tested, under 10 active | AID 493005 | Potency, µM (titrated, usually from 115 µM), hits mostly inhibitors | Fluorescence polarization, FITC-PTAP peptide / Tsg101 binding | Q99816; active = well fitted inhibition curve with a large enough effect in the main read-out, with a control signal flat, not every such curve was filed as active; inconclusive = small, poorly fitted or top-dose-only effect, or effect the other way, or a change in a side signal; inactive = no such curve, though single readings can be large or run the other way
Target sequence (Q99816 whole entry, looked up): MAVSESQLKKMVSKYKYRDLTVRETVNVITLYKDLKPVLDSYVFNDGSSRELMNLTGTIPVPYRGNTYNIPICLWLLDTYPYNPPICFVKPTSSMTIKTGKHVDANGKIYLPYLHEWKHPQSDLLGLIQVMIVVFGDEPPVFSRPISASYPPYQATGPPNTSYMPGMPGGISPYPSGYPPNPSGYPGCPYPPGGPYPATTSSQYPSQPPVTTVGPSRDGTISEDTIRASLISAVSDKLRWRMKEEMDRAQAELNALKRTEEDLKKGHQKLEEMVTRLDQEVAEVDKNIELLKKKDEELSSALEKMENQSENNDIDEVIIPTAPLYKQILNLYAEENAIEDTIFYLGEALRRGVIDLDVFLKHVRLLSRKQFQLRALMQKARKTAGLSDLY
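Tsg101 binding domain (10 uM final) was mixed with compound and a FITC-labeled PTAP peptide (50 nM final) in HEPES pH 7.5 buffer with NaCl, Tween 20, EDTA and TCEP; fluorescence polarization was read after 20 min at r.t.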
Hits are given with their value; - = inactive; ? = inconclusive; . = not tested or not shown; [ ] = dose if it differs, or a comment. Shown are actives, neighbours in structure and some others; about 6.6% of the full set was active somewhere. Unless noted, calls follow the shape of the dose curve; as a rule, active = well fitted curve in the direction sought with a large enough effect; inconclusive = small, poorly fitted or top-dose-only effect, or another doubt; inactive = no such curve, though single readings can be large; an effect the other way counts as inactive or inconclusive.

SMILES	MCF10A rereplic	RGS4 inh	KB-3-1 tox	SW480 rerep	KB-V1 MDR tox	TSG101-PTAP inh
Cc1cc(Br)ccc1NCc1ccccn1	18µM	-	-	18µM	?	-
Cc1ccc(C(=O)c2cn(CC(=O)Nc3ccc4c(c3)OCCO4)c3nc(C)ccc3c2=O)cc1	.	?	-	.	-	.
CN(C)c1ccc(/C=C(\C#N)c2ccccc2)cc1	3.66µM	-	?	3.66µM	?	-
CCOc1ccc(NC(=O)CSc2ccc(-c3ccccn3)nn2)cc1	-	-	-	-	2.9µM	-
Cc1ccc2[nH]c(O)c(N=Nc3nc4ccccc4s3)c2c1	-	-	?	-	13µM	-
CCn1c(SCC(=O)Nc2nc3c(s2)CCCC3)nnc1-c1ccccc1	?	-	-	-	-	.
COc1ccccc1/C=C/c1nc(C#N)c(N2CCN(c3ccccc3)CC2)o1	.	-	-	.	-	.
COc1ccc(NC(=O)CC(=O)Nc2ccc(OC)cc2OC)c(OC)c1	-	-	-	-	21µM	-
Cc1ccc(N2CCN(C(=O)Nc3cn(CC(C)C)c(=O)c4ccccc34)CC2)c(C)c1	.	-	-	.	-	.
C=CCc1c(C)nc(-c2ccccc2)nc1Nc1ccccc1O	23.1µM	-	-	-	-	-
COc1ccc(N2CCN(C(=O)COC(=O)[C@@H](NC(=O)OCc3ccccc3)C(C)C)CC2)cc1	-	-	-	-	6.51µM	-
COc1ccc(/C=N/Nc2ncnc3sc4c(c23)CCCC4)cc1OC	?	-	18µM	?	?	-
Cc1ccc(Cl)cc1NC(=O)Cn1c(SCC(=O)NCc2ccccc2)nc2ccccc21	.	-	-	.	-	.
Cn1nc(SCc2ccccc2)c(=O)[nH]c1=O	.	.	-	.	-	.
CC1(C)CC(=O)c2cc(-c3nc(-c4ccc(Br)cc4)cs3)c(=O)n(-c3ccccc3)c2C1	.	-	-	.	-	.
COc1ccc(N2C(=O)C(CC(=O)Nc3ccc(Cl)cc3)N(Cc3ccc4c(c3)OCO4)C2=O)cc1 (stereo unspecified)	.	-	-	.	-	.
CN(/N=C/c1ccc(O)cc1O)c1nc(-c2ccccc2)cc(-c2ccccc2)n1	18µM	-	?	?	-	-
CCOC(=O)Cn1nc(C)c(NC(=O)COc2ccc(Cl)cc2C)c1C	.	-	-	.	?	.
O=C(NCc1nnnn1-c1ccc(F)cc1)c1ccc([N+](=O)[O-])o1	?	-	18µM	?	?	-
CCOc1ccc(S(=O)(=O)Nc2ccccc2SC)cc1	-	-	?	-	16µM	-
N=c1c2c(n(Cc3ccc(Br)cc3)c3c1CCC3)CCCC2	?	-[11.4 µM]	0.65µM	-	-	-
N#Cc1c(N)c(C#N)c(-c2ccc(O)cc2)c2c1CCCC2	?	-	-	-	?	-
N#CC1=C(C2CC2)CC(c2ccccc2)C(C#N)=C1N (stereo unspecified)	-	-	-	-	23.1µM	-
Cc1ccccc1NC1=NC2(CCCC2)N=C(N)N1	?	-	?	-	?	-
CCOCCCNC(=O)c1cn(C)c2ccc(S(=O)(=O)N3CCCCC3)cc2c1=O	-	-	?	-	-	-
SMILES	MCF10A rereplic	RGS4 inh	KB-3-1 tox	SW480 rerep	KB-V1 MDR tox	TSG101-PTAP inh
CCOc1ccc(CNC(=O)c2ccc(NC(=O)N3CCSc4ncccc43)cc2)cc1OC	.	-	-	.	?	.
CCOc1ccc(N(CC)S(=O)(=O)N2CCCC(C(=O)NCCc3ccccc3OC)C2)cc1 (stereo unspecified)	.	-	-	.	-	.
O=C(CN1C(=O)c2cccc3cccc1c23)N1CCN(c2cccc(Cl)c2)CC1	-	-	-	-	-	-
COc1ccc2ncnc(NCC3CCCO3)c2c1-c1ccc2c(c1)OCO2 (stereo unspecified)	.	.	-	.	-	.
CCNC(=S)N/N=C/c1cc(C)n(-c2ccc(Cl)cc2)c1C	?	-	?	-	11.6µM	-
CC(=O)c1ccc(OCC(=O)N(C2CCCCC2)C2CCS(=O)(=O)C2)cc1 (stereo unspecified)	-	-	-	-	-	-
O=c1c2c3c(sc2nc(NCCO)n1CCc1ccccc1)CCCCC3	4.61µM	-	?	?	?	-
COC(=O)c1ccccc1NC(=O)Cn1c(=O)n(-c2ccc(C)cc2)c(=O)c2ccccc21	.	-	.	.	.	.
Cc1ccc(C)c(NC2=NC3(CCCCC3)N=C(N)N2)c1	-	-	18µM	-	-	-
COc1ccc(CNC(=O)C(=O)NCCC2CCCCN2S(=O)(=O)c2ccccc2)cc1 (stereo unspecified)	-	-	-	-	-	-
N#Cc1c(N2CCN(C(=O)c3ccccc3Cl)CC2)nc(-c2ccccc2)c2c1CCCC2	?	-	-	-	-	-
O=C(c1ccc(Cl)c(Cl)c1)N1CCC(=O)N(C(COCc2cccc(C(F)(F)F)c2)Cc2ccccc2)CC1 (stereo unspecified)	?	-	?	18.4µM	?	-
CCN(CC(=O)NCc1cccs1)C(=O)CCCOc1ccccc1	-	-	-	-	-	-
CC(C)n1nc(C(=O)Nc2ccccc2N2CCOCC2)c2ccccc2c1=O	?	-	-	-	3.66µM	-
O=C(CN1CCN(c2ccccc2O)CC1)NC(c1ccccc1)c1ccccc1	-	-	-	-	4.1µM	-
C1=Cc2ccccc2/C1=C\c1ccc2c(c1)OCO2	.	.	-	.	-	.
CCn1cc(C(=O)NCC(OC)OC)c(=O)c2cc(S(=O)(=O)N3CCC(C)CC3)ccc21	?	-	13µM	-	-	-
COc1ccc(Cl)cc1NC(=O)CN(C)C(=O)c1ccc(N2CCCCC2)c([N+](=O)[O-])c1	-	-	15µM	-	?	-
O=C(Nc1cccc(Cl)c1)c1cc(N=Nc2ccc([N+](=O)[O-])cc2Cl)ccc1O	-	-	21µM	-	?	-
Cc1ccccc1N=C1SCC(=O)N1Cc1ccccc1	-	-	-	-	?	-
O=C(COc1cccc(Cl)c1)N1CCC(c2nc3ccccc3s2)CC1	.	-	-	.	-	.
CC(C)n1c(O)c(N=NC(=O)C2COc3ccccc3O2)c2ccccc21 (stereo unspecified)	13µM	-	-	?	16µM	-
COc1ccccc1C1C2=C(CC(C)(C)CC2=O)N(CC(=O)O)C2=C1C(=O)CC(C)(C)C2	21µM	-	-	-	-	-
Cc1cccc(OCCCCc2c(C)n[nH]c2C)c1C	?	-	?	-	16.4µM	-
C/C(=N\N=C1\NC(=O)C(Cc2ccccc2)S1)c1ccccc1 (stereo unspecified)	?	-	-	-	-	-
CCc1ccc(Nc2nnc(SCC(=O)NC(=O)c3cccn3C)s2)cc1	18.4µM	-	?	?	?	-
Cc1cc(Cl)ccc1OCC(=O)N(Cc1ccco1)Cc1ccccc1F	.	-	.	.	.	.
